Experimental data from the supplement of paper PMC4723716.

Tested on: Plasmodium falciparum NF54 gametocytes
Experiment: viability index relative to DMSO control (fraction); higher = less gametocyte killing
Details: 12.5 µM, incubation time: 72 h
In short: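 The viability index was calculated as the gametocyte particle count over the plate mean of solvent-only wells. For this, P. falciparum NF54 gametocytes of every stage (I–V) were held with compound at 12.5 µM for 72 hr at 37°C under low oxygen in 384-well plates. MitoTracker Red CMXRos staining for 20 min was followed by transfer of 5 µl into 40 µl of 500 nM dye in serum-free medium, with three fields imaged after 30 min.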

[1] = gametocyte stage: Stage I viability index
[2] = gametocyte stage: Stage II viability index
[3] = gametocyte stage: Stage III viability index
[4] = gametocyte stage: Stage IV viability index
[5] = gametocyte stage: Stage V viability index

SMILES	viability index [1]	viability index [2]	viability index [3]	viability index [4]	viability index [5]
CCCc1cc(O)c2c3c(c(=O)oc2c1)CN(C)CC3	0.134	0.296	0.649	0.827	0.637
CCOc1cc(CNC(C)C(O)c2ccccc2)cc(Cl)c1OCC (stereo not given)	0.137	0.337	0.634	0.729	0.791
CN(N=O)C1=C(NC2CCCCC2)C(=O)c2ccccc2C1=O	0.00787	0.0183	0.309	0.456	0.234
Oc1ccc(Br)cc1CN1CCN(Cc2ccc(Cl)cc2)CC1	0.0201	0.0916	0.422	0.595	0.455
CCCCCCc1cc(O)c2c3c(c(=O)oc2c1)CCC(C)C3 (stereo not given)	0.291	0.329	0.578	0.608	0.74
Oc1ccc(Br)cc1CN1CCN(Cc2cccc(F)c2)CC1	0.0385	0.0899	0.0787	0.196	0.273
COc1ccc(CN2CCN(Cc3ccccc3)CC2)c(O)c1	0.0656	0.0974	0.362	0.57	0.494
CCOc1c(Cl)cc(CNC(C)C(O)c2ccccc2)cc1OC (stereo not given)	0.0917	0.317	0.584	0.754	1.14
O=C(CCc1ccco1)NC1CCN(CC2(c3ccc(Cl)cc3)CCC2)CC1	0.103	0.412	0.854	0.903	1.05
C=CC12CCN(CC1)C(C(O)c1ccnc3ccc(OC)cc13)C2 (stereo not given)	1.08	1.08	1.13	0.976	1.1
COc1cc(CNCCc2ccc(Cl)cc2)cc(OC)c1O	0.049	0.44	0.801	1.01	0.896
Oc1ccc(C(=C(Cl)Cl)c2ccc(O)cc2)cc1	0.596	0.301	0.741	0.756	0.584
